Reference: PubChem BioAssay (NCI)
The panel holds about 83,000 compounds, 20% with a hit somewhere; the sample as a whole holds those more often.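 Step 1: grow cells in 96-well plates. Step 2: add test compound at a single concentration. Step 3: incubate 48 h. Step 4: record percent growth.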 A number with no mark means an inactive call. The source made the active and inactive calls. The calls were made as follows: active = growth percent below 10; inactive = the rest.

system: MDA-MB-468 breast; experiment: NCI-60 one-dose screen, 48 h (100 = growth as untreated, 0 = no growth, -100 = all killed); details: 10 µM unless noted

| Compound | growth |
| --- | --- |
| Cc1cccc(NC(=O)Nc2ccc(-n3cnc4cc(-c5ccc(O)cc5)ccc43)cc2)c1 | 38.4% |
| CN(C)c1ncc(C#Cc2c(F)cccc2F)c2ccccc12 | -7.26% (active) |
| Cc1cc(Nc2nc(N3CCNCC3)nc3ccccc23)n[nH]1 | 76.6% |
| Cc1ccc(C2C3CC4CCCCC4N3[C@@]3(C(=O)Nc4cc(Cl)ccc43)C2C(=O)c2nc3ccccc3[nH]2)cc1 (stereo not given in full) | -10.9% (active) |
| CN(C)CCCN=c1cc2c(=O)n(CCCN(C)C)c(=O)c3c(NCCCN(C)C)cc4c(O)n(CCCN(C)C)c(=O)c1c4c3-2 | -53.2% (active) |
| O=c1ssc(Cl)c1-c1ccccc1 | 97.3% |
| O=c1[nH]cnc2nc[nH]c12 | 100% |
| COC(=O)c1nc(-c2ccccc2)oc1S(=O)(=O)n1nc(C)cc1N | 59.2% |
| CN1CCCCC1CCN1c2ccccc2Sc2ccc(Br)cc21 (stereo not given) | 32.1% |
| COc1ccc(-c2n[nH]nc2-c2cc(OC)c(OC)c(OC)c2)cc1 | -0.494% (active) |
| O=C1CCCCN1c1ccc(C2=NCCCN2)cc1 | 82.2% |
| COc1ccc(-c2nn(-c3cccc(NC(=O)c4ccc(N5CCOCC5)c(C(F)(F)F)c4)c3)cc2-c2ccncc2)cc1Cl | 80.6% |
| CCN(CC)Cc1cc(Nc2c3ccc(Cl)cc3nc3ccc(OC)cc23)ccc1O | 60.5% |
| C#Cc1cc2c(N)c(C(=O)c3cc(OC)c(OC)c(OC)c3)[nH]c2cc1OC | 9.88% (active) |
| O=S(=O)(Cc1ccccc1)c1ccccc1 | 102% |
| COc1ccc(-c2c3c(N)c4c(nc3nc3c2c(C)nn3-c2ccccc2)CCCCC4)cc1 | 76% |
| COc1cccc(-c2nn(-c3ccccc3)cc2-c2ccnc(NCCNC(=O)Nc3cccc(C(F)(F)F)c3)c2)c1 | 15.5% |
| O=C(NCCCl)Nc1nccnc1OCc1ccc(F)cc1 | 102% |
| COc1ccc(C(=O)c2cc(OC)c(OC)c(OC)c2)cc1/C=C/C(=O)c1ccc(OC)c(OC)c1 | 8.42% (active) |
| Clc1ccc(-c2nc(-c3cccs3)no2)cc1 | 44.7% |

| Compound | growth |
| --- | --- |
| Oc1ccccc1C=Nc1ccc(N2CCN(c3ccccc3)CC2)cc1 | 108% |
| NS(=O)(=O)c1ccc(CN=C2NC(=O)S/C2=C\c2ccc(Br)cc2)cc1 | 97.1% |
| O=C(c1ccc(Nc2nccc(NCCCCNc3ccnc4cc(Cl)ccc34)n2)cc1)N1CCCCC1 | -25.3% (active) |
| O=S(=O)(NCCNc1nccc(-c2c(-c3ccc(F)cc3)nc3sccn23)n1)c1ccc(F)cc1 | 52.1% |
| O=C(N/N=C\c1cc(Cl)ccc1O)N/N=C/c1cc(Cl)ccc1O | 61.5% |
| CCN(CC)CCCOC(=O)Nc1ccccc1Cl | 107% |
| COc1cc(/C=N/Nc2ncc(-c3cc4cc5c(cc4o3)OCO5)s2)cc(OC)c1OC | 25.2% |
| COc1cc(C(=O)N2CCN(c3ccccc3)CC2)c2ccccc2n1 | 5.08% (active) |
| Cc1ccc(-c2cc3nc(C(Cl)Cl)nc(-c4ccccc4)n3n2)cc1 | -16.4% (active) |
| O=C(/C=C/c1ccccc1Cl)c1cccc(OCCCCOc2cccc(C(=O)/C=C/c3ccccc3Cl)c2)c1 | 110% |
| NC(=O)CC1C=CCC1 (stereo not given) | 111% |
| O=S(=O)(NCCCNc1cc(-c2cn(-c3ccccc3)nc2-c2cccc(O)c2)ccn1)c1ccc(Cl)cc1 | -15.9% (active) |
| COc1cc(/C=C2\Oc3cc(OCCCN4CCCC4)ccc3C2=O)cc(OC)c1 | 42.3% |
| CCOC(=O)c1nc2c3ccccc3ccn2c1C(=O)OCC | 109% |
| COc1ccc(CN2CCc3c(Sc4ccccc4)nc(N)nc3C2=O)c(OC)c1 | 48.2% |
| Cn1cc(-c2nonc2-c2cn(C)c3ccc(F)cc23)c2ccccc21 | 0.775% (active) |
| O=C(Nc1ccc(Cl)cc1)N1CCN(c2ccc3nncn3n2)CC1 | -78.2% (active) |
| CCOc1ccc(NC(=O)Nc2cc(C(C)C)ccc2C)cc1 | 114% |
| CC(C)Nc1ccc(Nc2ccc(NC(C)C)cc2)cc1 | -7.07% (active) |
| Cc1ccc(NC(=S)N2CCOCC2)cc1C | 83.5% |
